# TcdB inh: TcdB glycohydrolase inhibition | P18177 | TcdB glycohydrolase enzymatic assay, plate reader | inhibition, % at 9.99 µM | actives 0.24% (n = 350,000) | AID 652162; in the data active means inhibition above about 10%
# BH1578 lux ind: induces V. cholerae light production without autoinducers. V. cholerae BH1578 lux reporter, luminescence, 6 h. activation, % at 18.7 µM. actives 0.16% (n = 350,000); in the data active means activation mostly above about 9.7%, no sharp cut-off
# CCHF vOTU inh: CCHFV vOTU protease inhibition; Pep-AMC fluorescence; inhibition, % at 11.5 µM; actives 0.55% (n = 370,000); AID 651958; in the data active means inhibition above about 30%; further: 0% = vehicle wells with enzyme and 100% = no enzyme wells
# PrPC TRFRET: inhibitors of human cell surface prion protein PrPC; inhibition, % at 13.8 µM; P04156; TR-FRET read-out; AID 720596; actives 0.43% (n = 370,000); in the data active means inhibition above about 24%; further: 0% = median of the test wells and 100% = reference compound wells
# VHR inh abs: DUSP3 (human) phosphatase inhibition; recombinant VHR phosphatase, pNPP absorbance; inhibition, % at 13.3 µM; actives 0.52% (n = 290,000); AID 1654; in the data active means inhibition above about 50%
# Target sequence (P51452 whole entry, looked up): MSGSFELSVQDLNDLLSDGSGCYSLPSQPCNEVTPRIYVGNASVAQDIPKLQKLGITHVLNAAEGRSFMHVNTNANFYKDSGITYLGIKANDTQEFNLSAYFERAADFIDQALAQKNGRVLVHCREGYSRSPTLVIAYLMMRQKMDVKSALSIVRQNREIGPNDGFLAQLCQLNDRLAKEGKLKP
# SSB-PriA inh: blocks PriA binding to SSB C-terminal tail | AlphaScreen SSBct-PriA binding, biotinylated peptide | inhibition, % at 33 µM | actives 0.6% (n = 430,000); in the data active means inhibition mostly above about 37%, no sharp cut-off; inactive means mostly below about 20%;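 further: plate controls were negative control peptide for no effect and reference peptide for full effect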
# Active calls of the source: *; i = inactive; nt = no result given. Only some compounds are listed: those with a hit (about 1.5% of all), similar ones and a draw of the others.
SMILES,TcdB inh,BH1578 lux ind,CCHF vOTU inh,PrPC TRFRET,VHR inh abs,SSB-PriA inh
COc1ccc(OC)c(NC(=O)c2cc(-c3ccccc3)n(C3CCS(=O)(=O)C3)n2)c1 (stereo not drawn),nt,nt,nt,nt,nt,-2
CC(NC(=O)Cn1ccn(Cc2ccc(Cl)cc2)c(=O)c1=O)c1ccccc1 (stereo not drawn),nt,nt,nt,nt,nt,-23
CC(=O)Oc1oc(-c2ccccc2)nc1C=Nc1ccccc1,nt,-1,5,5,52*,-3
Cc1nn(C)cc1C=NCCOCc1ccccc1,nt,0,-4,0,52*,2
CN(C)NC(=S)Nc1ccc2nc(-c3ccccn3)c(-c3ccccn3)nc2c1,nt,-2,-2,-12,7,79*
CC(=O)Nc1cccc2cc(O)ccc12,22*,-1,8,-3,nt,-11
Cc1ccc(NC(=O)COC(=O)CCc2c[nH]c3ccccc23)cc1[N+](=O)[O-],0,3,-1,-18,-5,40*
Cc1ccc(C(=O)NC(CCc2ccccc2)C(=O)O)cc1 (stereo not drawn),-1,i,-4,10,nt,-6
COc1cccc(CSc2nc(C)c(CC(=O)NCc3ccco3)c(=O)[nH]2)c1,nt,nt,nt,nt,nt,-11
COCCCn1c(C)nnc1SCC(=O)Nc1cccc(C)c1,1,i,-12,-1,60*,1
Cn1cc(C(c2ccccn2)c2cn(C)c3ccccc23)c2ccccc21,nt,i,6,11,-32,50*
CC[C@H](C)[C@@H]1OC(=O)[C@H](C(C)C)N(C)C(=O)[C@H](C(C)C)NC(=O)[C@@H](C)[C@@H](CCCC#CBr)OC(=O)[C@H](C(C)C)N(C)C(=O)C2CCCN2C1=O (stereo partly drawn),nt,nt,nt,6,nt,nt
CC(=NN1CCN(Cc2ccc(Cl)cc2)CC1)c1ccc([N+](=O)[O-])cc1,nt,nt,nt,nt,nt,44*
COc1ccc(Cl)cc1C(=O)N1CCC(c2nn(C)c(=O)n2-c2ccccc2)CC1,nt,nt,nt,nt,nt,-14
CCCn1nc([N+](=O)[O-])c(C(C#N)c2nc3ccccc3o2)c(Cl)c1=O (stereo not drawn),nt,0,19,-34,-28,22
CCOC(=O)c1ccc(NC(=O)CSc2nccn3nc(-c4ccc(OC)cc4)cc23)cc1,nt,nt,nt,nt,nt,-1
O=C(COC(=O)c1ncc(Cl)c(Cl)c1Cl)Nc1ccccc1OC(F)F,0,0,19,4,-11,-20
COc1ccc(C(=O)Cn2cnc3ccccc3c2=O)cc1,1,0,9,-3,55*,-5
Oc1ccc(CNc2cc(Cl)cc(Cl)c2)c2cccnc12,nt,nt,nt,nt,nt,67*
Cc1ccc2c(C)c(C(=O)N(Cc3ccc(N(C)C)cc3)C3CCS(=O)(=O)C3)oc2c1 (stereo not drawn),0,0,14,4,6,39*
CC[C@H](C)[C@H]1CNC(=S)N1CC1CCN(CCCC2CCCC2)CC1,13*,-1,-5,-8,nt,-11
CC(C)S(=O)(=O)c1ccc(CC(=O)N2CCC(CSC3=NCCS3)CC2)cc1,nt,nt,nt,nt,nt,-3
CS(=O)(=O)Nc1cccc(N)c1,nt,nt,nt,nt,nt,-9
CC(=O)OC(C)(C)/C=C/C(=O)[C@](C)(O)[C@H]1[C@H](O)C[C@@]2(C)[C@@H]3CC=C4[C@H](C[C@H](O)C(=O)C4(C)C)[C@]3(C)C(=O)C[C@]12C,nt,-3,nt,nt,1,nt
CN(CC#CCNS(=O)(=O)C1CCCCC1)Cc1ccccc1,nt,nt,nt,nt,nt,2
SMILES,TcdB inh,BH1578 lux ind,CCHF vOTU inh,PrPC TRFRET,VHR inh abs,SSB-PriA inh
O=C(Nc1ccc2c(c1)OCCO2)c1cc2ccccc2o1,10*,0,10,11,6,-3
Cc1ccc(C2=NS(=O)(=O)N(C)C(C(=O)NCc3ccccn3)=C2)cc1,6,0,16,-17,17,-9
O=C(Nc1ccc(Cn2cccn2)cc1)c1ccc(COc2ccc(Br)cc2)cc1,1,0,8,-2,35,3
COC(=O)C1=C(c2ccc(F)cc2OCc2ccccc2)C[C@@H]2CC[C@H]1N2C(=O)N1CCCC1,10*,0,-7,1,nt,-26
COc1ccc(NC(=O)/C(=C\c2ccc(F)cc2)NC(=O)c2ccco2)cc1,-5,0,-2,1,56*,-10
O=C1OCCC1Sc1nc2ccccc2c(=O)[nH]1 (stereo not drawn),nt,nt,nt,nt,nt,-9
Cc1cc(NC(=O)C2CCCCN2S(=O)(=O)c2cccs2)n(C(C)C)n1 (stereo not drawn),nt,nt,nt,nt,nt,-13
O=C(Nc1nc(-c2ccccc2)cs1)c1ccccc1[N+](=O)[O-],nt,nt,nt,nt,nt,84*
O=C(c1cc(-c2ccc(F)cc2)n[nH]1)N1Cc2cnc(N3CCOCC3)nc2C1,nt,nt,nt,nt,nt,-18
O=C(Cn1cc(-c2ccc(F)cc2)cn1)N1CCN(c2ccccn2)CC1,nt,nt,nt,nt,nt,-14
O=C(CCn1c2c(c3ccccc31)CCCC2)NNC(=O)c1ccc([N+](=O)[O-])cc1,0,0,19,-5,16,12
O=S(=O)(Nc1ccncc1)c1ccc(-c2ccc(Cl)cc2)cc1,nt,nt,nt,nt,nt,-6
CCCOc1nc2c(c(=O)n(C)c(=O)n2C)n1Cc1ccc(F)cc1,nt,nt,nt,nt,nt,-6
COc1cc(C)c(Br)cc1S(=O)(=O)NCc1cccs1,4,i,15,-5,54*,-4
Cn1c(=O)c2cc(C(=O)N3CCN(c4cccc(Cl)c4)CC3)sc2n(C)c1=O,nt,nt,nt,nt,nt,-10
CCCCN(C(=O)CCC(=O)Nc1cc(C)on1)C(C(=O)NC1CCCC1)c1ccc(OCC)cc1 (stereo not drawn),-6,0,37*,2,33,-3
CCC(=O)NCCn1c(C)cc2ccccc21,nt,0,nt,nt,2,-15
O=[N+]([O-])c1ccc(C=NNc2ccc3ccccc3c2)o1,nt,nt,nt,nt,nt,55*
CN(C)c1ccc(N=Nc2ccccc2Br)cc1,1,i,1,1,22,57*
COc1cc2c(cc1OC)C(c1cccc(F)c1)CC(=O)N2 (stereo not drawn),2,0,8,8,51*,6
N#Cc1cccnc1OC1CCN(C(=O)C2(c3cccs3)CCCC2)CC1,nt,nt,nt,nt,nt,-13
O=C(NC(=S)NC1CCS(=O)(=O)C1)c1ccc([N+](=O)[O-])cc1 (stereo not drawn),nt,nt,nt,nt,nt,9
O=C(c1cc([N+](=O)[O-])ccc1Cl)N1c2ccccc2Sc2ccccc21,1,0,-4,-8,-7,62*
Cc1scc(C(=O)N2CCN(c3ccc(Cl)cc3)CC2)c1C,11*,i,6,4,5,4
COc1ccc([C@H]2N[C@]3(CCCN(Cc4cccn4C)C3=O)[C@H]3C(=O)N(C)C(=O)[C@@H]23)cc1,0,i,-10,-9,nt,nt
O=C(O)c1ccc(C(=O)Nc2cccc3ccccc23)c(C(=O)O)c1,2,225*,-9,0,-1,14
O=C1CSC(=S)N1N=Cc1ccccc1O,-7,1,8,8,nt,30
Cc1cccc2sc(OC3CN(S(=O)(=O)Cc4ccccc4)C3)nc12,nt,nt,nt,nt,nt,-17
O=C(CSc1ccccc1)Nc1cc(S(=O)(=O)N2CCOCC2)ccc1N1CCOCC1,12*,0,8,-1,22,-4
Cc1ccsc1C(=O)Nc1nnc(-c2ccco2)o1,nt,0,3,-9,17,50*

# High-throughput results as filed in PubChem.
